Source: PubChem
ALDH1A1 block: blocks purified human ALDH1A1 activity | P00352 | Purified ALDH1A1, NADH fluorescence, propionaldehyde substrate | Potency, µM (titrated, usually from 75.3 µM), usual class: inhibitors | 220,000 compounds, 7.3% hits; active = well fitted inhibition curve with a large enough effect, not every such curve was filed as active; inconclusive = small, poorly fitted or top-dose-only effect, or another doubt; inactive = no such curve, though single readings can be large or run the other way
Target sequence (P00352 whole entry, looked up): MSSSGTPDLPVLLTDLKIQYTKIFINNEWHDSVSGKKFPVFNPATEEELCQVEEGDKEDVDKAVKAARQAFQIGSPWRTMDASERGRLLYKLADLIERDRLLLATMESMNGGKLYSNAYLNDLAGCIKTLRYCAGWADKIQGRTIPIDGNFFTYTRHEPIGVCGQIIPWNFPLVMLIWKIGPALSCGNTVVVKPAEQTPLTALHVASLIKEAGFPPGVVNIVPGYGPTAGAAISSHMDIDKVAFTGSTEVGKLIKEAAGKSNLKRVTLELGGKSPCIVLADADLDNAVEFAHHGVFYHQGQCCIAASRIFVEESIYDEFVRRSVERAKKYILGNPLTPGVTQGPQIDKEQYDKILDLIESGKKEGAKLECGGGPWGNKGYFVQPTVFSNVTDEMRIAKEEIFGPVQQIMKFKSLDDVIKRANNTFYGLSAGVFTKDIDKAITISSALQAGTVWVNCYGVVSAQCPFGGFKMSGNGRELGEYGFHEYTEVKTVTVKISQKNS
PLK1 PBD block: blocks phosphopeptide binding to human PLK1 polo-box domain; Plk1 PBD binding of FITC phosphopeptide, fluorescence polarization; 360,000 compounds, 2.8% hits; AID 720504; Potency, µM, hits mostly inhibitors; P53350; note: series mostly up to about 57 µM; nearly all actives have a fitted effect of over 65% in size
RORg inh: ROR gamma (mouse) transcription inhibition. AID 2551. Potency, µM (titrated, usually from 53.6 µM), most hits filed as inhibitors. P51450. 310,000 compounds, 5.4% hits. Drosophila S2 Gal4-RORgamma UAS-luciferase reporter, 20 h; note: nearly all actives have a fitted effect of over 60% in size
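Luminescence from a UAS-regulated Photinus luciferase reporter in stably transfected Drosophila Schneider cells is measured; decreased signal marks ROR gamma inhibition. Fusion expression is induced by 700 uM copper sulfate for 20 hr.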
VP16 counter: Gal4-VP16 reporter inhibition counter-screen | AID 2546 | 310,000 compounds, 3.5% hits | Potency, µM (series often up to 53.6 µM), actives largely listed as inhibitors | Drosophila S2 Gal4-VP16 UAS-luciferase, luminescence, 20 h;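 note: Gal4-VP16 expression switched on by copper sulfate through the metallothionein promoter; nearly all actives have a fitted effect of over 50% in size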
Sfp PPTase inh: inhibitors of Bacillus subtilis Sfp phosphopantetheinyl transferase. 310,000 compounds, 3.5% hits. Q9F4F7. Potency, µM, hits mostly inhibitors. Biochemical Sfp PPTase activity, qHTS. AID 1490;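 note: the enzyme is Sfp with the accession as filed and its product quenches rhodamine fluorescence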
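Buffer: 50 mM Hepes-Na pH 7.6, 10 mM MgCl2, 0.01% Nonidet P-40, 0.01% BSA. Enzyme 15 nM, pre-exposed to compound 15 min; substrates then added and fluorescence change tracked over 30 min.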
A number is an active result; – = inactive; ? = inconclusive; · = not tested or not shown; ! = a repeat was not active; [ ] = another dose, or the depositor's remark. Hits are enriched below; roughly 12% of the tested compounds scored in any of these assays. Unless noted, calls come from the whole dose curve; as a rule, active = well fitted curve in the direction sought with a large enough effect; inconclusive = small, poorly fitted or top-dose-only effect, or another doubt; inactive = no such curve, though single readings can be large; an effect the other way counts as inactive or inconclusive.

SMILES	ALDH1A1 block	PLK1 PBD block	RORg inh	VP16 counter	Sfp PPTase inh
CCOc1ccc(-c2cn(-c3cccc(SC)c3)c(=O)[nH]2)cc1	?	–	–	–	–
Cc1[nH]n(-c2ccccc2)c(=O)c1/C=N/Nc1nncc(-c2ccccc2)n1	?	–	0.05µM	0.0022µM	–
Cc1ccc(S(=O)(=O)N2[C@@H](c3ccc(Br)cc3)C(C(=O)O)=CC[C@H]2c2ccc(Cl)c(Cl)c2)cc1	·	24µM	·	·	·
CC(NC(=O)c1sc2ccccc2c1Cl)C1CCCO1 (stereo unspecified)	–	–	–	–	–
COc1ccc2c(/C=N/Nc3ccc(C(=O)O)cc3)c[nH]c2c1	·	–	?	5µM	–
COc1cc2c(cc1C1NC(=S)NC(C)=C1C(N)=O)CCCC2 (stereo unspecified)	–	–	2.8µM	–	–
CSC1=C(C#N)C(c2ccccc2Cl)C(C(C)=O)=C(C)N1 (stereo unspecified)	?	–	–	–	–
O=C1c2ccccc2C(=O)N1CCC(c1ccc(F)cc1)c1ccco1 (stereo unspecified)	10µM	–	–	–	14µM
Cc1cc(C)n2c(=O)[nH]nc2c1	·	–	·	·	·
O=C(O)c1ccccc1C(=O)Nc1ccccn1	–	–	–[0.365 µM]	·	–
Cc1ccc(-n2c(SCC(=O)c3c(N)n(C)c(=O)n(C)c3=O)nc3sc4c(c3c2=O)CCCC4)c(C)c1	–	–	–	–	56µM
Cc1oc2c(c1C(=O)c1ccc(Cl)cc1)C(=O)C(=O)c1ccccc1-2	?	?	5.62µM	6.31µM	?
Cc1cc(-n2c(C)cc(C(=O)CSc3ccccn3)c2C)no1	·	16.8µM	·	·	·
CCOc1ccc(NS(=O)(=O)c2ccc(C(=O)N3CCN(C(C)=O)CC3)cc2)cc1	·	–	?	20µM	–
Cc1cccc(OCC(=O)Nc2ccncc2)c1	·	–	·	·	·
CC(C)(C)N/N=C/c1cc(Cl)cc([N+](=O)[O-])c1O	–	?	–	–	–
O=C1c2ccccc2C(=O)N1CCCCSc1nnnn1-c1ccccc1	0.18µM	–	–	–	–
COCCNC(=O)C1(C)CCCN(C(=O)c2cc(F)cc(F)c2)C1 (stereo unspecified)	·	–	·	·	·
Cc1ccc(C(=O)N/C(=C/c2ccco2)C(=O)Nc2cccc(C)c2)cc1	?	–	–	–	35µM
CC(c1ccccc1)n1c(-c2ccncc2)n[nH]c1=S (stereo unspecified)	?	–	?	?	–
CC(=O)OC[C@@]1(O)C[C@@]23CC[C@@H]4c5ccoc5CC[C@@]4(C)[C@@H]2CCC1C3	–	·	?	–	–
COc1ccc(C2=NO[C@@H]3C(=O)N(c4ccc(C)cc4C)C(=O)[C@H]23)cc1OC	22µM	–	–	–	?
O=C(NC(=S)Nc1ccc(CN2CCOCC2)cc1)c1ccco1	?	–	–	–	–
N#Cc1ccccc1Cn1c(=O)n(Cc2ccc(C(=O)NCc3ccco3)cc2)c(=O)c2sccc21	25.1µM	–	–	–	–
CC(C)c1nnc(NC(=O)CCS(=O)(=O)c2nc(-c3cccs3)cc(C(F)(F)F)n2)s1	?	?	1.78µM	1.58µM	–
SMILES	ALDH1A1 block	PLK1 PBD block	RORg inh	VP16 counter	Sfp PPTase inh
Cc1nc(CC(=O)c2ccc(O)cc2O)cs1	–	–	–	–	–
Cc1ccc2nc(SCC(=O)Nc3cc(C)on3)nc(=O)n2c1	·	–	·	·	·
N=C1C(c2nc3ccccc3c(=O)[nH]2)=C(O)CN1c1ccccc1	?	·	–	–	–
Cc1cc(C)n2c(NCc3ccccc3)c(-c3cc4ccccc4o3)nc2n1	·	–	·	·	·
COc1ccc(-c2nsc3c(N4CCCCC4)ncnc23)cc1	?	–	1.12µM	?	–
COc1ccc2[nH]cc(CCNc3ncnc4ccc(-c5cccc(C#N)c5)cc34)c2c1	–	·	?	?	–
C=CCN(CC=C)C(=S)NC(=O)c1ccc(OC)c(Br)c1	?	–	0.28µM	0.71µM	–
CC(=O)C[C@H]1SC[C@@H](C(C)C)N1S(=O)(=O)c1ccc(C)cc1	·	–	·	·	·
COc1cccc(CNC(=O)[C@@H]2CCCN2C(=O)[C@@H]2CCCN2)c1	·	–	·	·	·
Cc1ccc2nc(NC(=O)CSc3nc4c(c(=O)n3C)SC(C)C4)sc2c1 (stereo unspecified)	14µM	27µM	–	–	–
CCCc1nc2ccccc2c(C(=O)OCC(=O)NCc2ccc3c(c2)OCO3)c1CC	?	–	?	–	–
